Hit rate of the full screen: of about 5,500 compounds, about 2,000 (36%) were called active. Another 18% or so got no clear call; they are omitted. Rule as the data show it: active = normalized growth mostly below about 0.91 (no sharp cut-off); inconclusive = no clear call, values can overlap the other calls; inactive = mostly above about 0.92. The list shows a part of the results.
Assay: chemical genetic growth profiling, strain panel (AID 1159580);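 also: tested at 20 µM; growth read once vehicle control cultures reached saturation at 30 °C; 1 = growth at the plate median or of vehicle wells; lower values mean less growth of the strain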
Details: growth OD

Measured: normalized growth

CCCCCCCCCCCCCC(=O)OC1C(C)C2(O)C(C=C(CO)CC3(O)C(=O)C(C)=CC32)C2C(C)(C)C12OC(C)=O (centres undefined)
inactive: S. cerevisiae deletion strains, locus YJR043C, strain POL32, stronger effect = lower value 1.03 | S. cerevisiae deletion strains, locus YJR075W, strain HOC1, stronger effect = lower value 1 | S. cerevisiae deletion strains, locus YKL009W, strain mrt4, stronger effect = lower value 0.973 | S. cerevisiae deletion strains, locus YKL068W, stronger effect = lower value 1.01 | S. cerevisiae deletion strains, locus YKL085W, strain MDH1 (second series), stronger effect = lower value 0.966 | S. cerevisiae deletion strains, locus YKL085W, strain MDH1, stronger effect = lower value 0.966 | S. cerevisiae deletion strains, locus YKL160W, strain elf1, stronger effect = lower value 1 | S. cerevisiae deletion strains, locus YKL190W, strain CNB1, stronger effect = lower value 1.02 | S. cerevisiae deletion strains, locus YKR001C, strain vps1, stronger effect = lower value 0.981 | S. cerevisiae deletion strains, locus YKR026C, strain gcn3, stronger effect = lower value 0.964 | S. cerevisiae deletion strains, locus YKR091W, strain srl3, stronger effect = lower value 0.979 | S. cerevisiae deletion strains, locus YLL001W, strain dnm1, stronger effect = lower value 0.991 | S. cerevisiae deletion strains, locus YLL026W, stronger effect = lower value 0.988 | S. cerevisiae deletion strains, locus YLL041C, strain sdh2, stronger effect = lower value 0.984 | S. cerevisiae deletion strains, locus YLR027C, strain aat2, stronger effect = lower value 0.992 | S. cerevisiae deletion strains, locus YLR039C, strain RIC1, stronger effect = lower value 1.06 | S. cerevisiae deletion strains, locus YLR058C, strain SHM2, stronger effect = lower value 0.996 | S. cerevisiae deletion strains, locus YLR102C, strain apc9, stronger effect = lower value 0.998 | S. cerevisiae deletion strains, locus YLR221C, strain rsa3, stronger effect = lower value 0.972 | S. cerevisiae deletion strains, locus YLR258W, strain gsy2, stronger effect = lower value 0.988 | S. cerevisiae deletion strains, locus YLR262C, strain YPT6 (second series), stronger effect = lower value 0.993 | S. cerevisiae deletion strains, locus YLR262C, strain YPT6, stronger effect = lower value 0.988 | S. cerevisiae deletion strains, locus YLR268W, strain sec22, stronger effect = lower value 1.01 | S. cerevisiae deletion strains, locus YLR320W, strain mms22, stronger effect = lower value 0.974 | S. cerevisiae deletion strains, locus YLR330W, strain CHS5, stronger effect = lower value 0.997 | S. cerevisiae deletion strains, locus YLR342W, strain FKS1 (second series), stronger effect = lower value 1.03 | S. cerevisiae deletion strains, locus YLR342W, strain FKS1, stronger effect = lower value 0.982 | S. cerevisiae deletion strains, locus YLR357W, strain rsc2, stronger effect = lower value 0.954 | S. cerevisiae deletion strains, locus YLR370C, strain arc18, stronger effect = lower value 0.988 | S. cerevisiae deletion strains, locus YLR371W, strain rom2, stronger effect = lower value 0.994 | S. cerevisiae deletion strains, locus YLR384C, strain iki3, stronger effect = lower value 0.99 | S. cerevisiae deletion strains, locus YLR418C, strain cdc73, stronger effect = lower value 0.973 | S. cerevisiae deletion strains, locus YML016C, strain PPZ1, stronger effect = lower value 1.03 | S. cerevisiae deletion strains, locus YML032C, strain rad52, stronger effect = lower value 0.976 | S. cerevisiae deletion strains, locus YML120C, strain ndi1, stronger effect = lower value 0.983 | S. cerevisiae deletion strains, locus YML124C, strain tub3, stronger effect = lower value 0.998 | S. cerevisiae deletion strains, locus YMR058W, strain fet3, stronger effect = lower value 0.983 | S. cerevisiae deletion strains, locus YMR078C, strain ctf18, stronger effect = lower value 0.991 | S. cerevisiae deletion strains, locus YMR125W, strain sto1, stronger effect = lower value 0.993 | S. cerevisiae deletion strains, locus YMR129W, stronger effect = lower value 0.976 | S. cerevisiae deletion strains, locus YMR205C, strain PFK2, stronger effect = lower value 0.926 | S. cerevisiae deletion strains, locus YMR223W, strain ubp8, stronger effect = lower value 0.971 | S. cerevisiae deletion strains, locus YMR231W, strain pep5, stronger effect = lower value 0.986 | S. cerevisiae deletion strains, locus YMR263W, strain SAP30, stronger effect = lower value 1 | S. cerevisiae deletion strains, locus YMR307W, strain GAS1, stronger effect = lower value 0.922 | S. cerevisiae deletion strains, locus YNL067W, strain RPL9B, stronger effect = lower value 1.01 | S. cerevisiae deletion strains, locus YNL071W, strain lat1, stronger effect = lower value 0.991 | S. cerevisiae deletion strains, locus YNL128W, strain TEP1, stronger effect = lower value 1.01 | S. cerevisiae deletion strains, locus YNL153C, strain GIM3, stronger effect = lower value 0.999 | S. cerevisiae deletion strains, locus YNL209W, strain ssb2, stronger effect = lower value 0.99 | S. cerevisiae deletion strains, locus YNL233W, strain BNI4, stronger effect = lower value 1 | S. cerevisiae deletion strains, locus YNL248C, strain rpa49, stronger effect = lower value 0.995 | S. cerevisiae deletion strains, locus YNL250W, strain rad50, stronger effect = lower value 0.981 | S. cerevisiae deletion strains, locus YNL271C, strain bni1, stronger effect = lower value 1 | S. cerevisiae deletion strains, locus YNL298W, strain CLA4, stronger effect = lower value 0.976 | S. cerevisiae deletion strains, locus YNL307C, strain MCK1, stronger effect = lower value 0.99 | S. cerevisiae deletion strains, locus YNL322C, strain KRE1 (second series), stronger effect = lower value 0.978 | S. cerevisiae deletion strains, locus YNL322C, strain KRE1, stronger effect = lower value 0.997 | S. cerevisiae deletion strains, locus YNR049C, strain mso1, stronger effect = lower value 0.981 | S. cerevisiae deletion strains, locus YNR052C, strain pop2, stronger effect = lower value 0.995 | S. cerevisiae deletion strains, locus YOL006C, strain TOP1, stronger effect = lower value 1.03 | S. cerevisiae deletion strains, locus YOL012C, strain htz1 0.932 | S. cerevisiae deletion strains, locus YOL147C, strain pex11, stronger effect = lower value 0.99 | S. cerevisiae deletion strains, locus YOR001W, strain rrp6, stronger effect = lower value 1.01 | S. cerevisiae deletion strains, locus YOR061W, strain CKA2, stronger effect = lower value 1.02 | S. cerevisiae deletion strains, locus YOR069W, strain VPS5, stronger effect = lower value 1.02 | S. cerevisiae deletion strains, locus YOR070C, strain gyp1, stronger effect = lower value 0.987 | S. cerevisiae deletion strains, locus YOR080W, strain dia2, stronger effect = lower value 0.977 | S. cerevisiae deletion strains, locus YOR083W, strain WHI5, stronger effect = lower value 1.01 | S. cerevisiae deletion strains, locus YOR106W, strain vam3, stronger effect = lower value 0.999 | S. cerevisiae deletion strains, locus YOR136W, strain idh2, stronger effect = lower value 0.981 | S. cerevisiae deletion strains, locus YOR144C, strain elg1, stronger effect = lower value 1 | S. cerevisiae deletion strains, locus YOR184W, strain ser1, stronger effect = lower value 0.979 | S. cerevisiae deletion strains, locus YOR265W, strain rbl2, stronger effect = lower value 0.997 | S. cerevisiae deletion strains, locus YOR270C, strain vph1, stronger effect = lower value 0.948 | S. cerevisiae deletion strains, locus YOR290C, strain snf2, stronger effect = lower value 0.947 | S. cerevisiae deletion strains, locus YOR316C, strain cot1, stronger effect = lower value 0.994 | S. cerevisiae deletion strains, locus YPL051W, strain arl3, stronger effect = lower value 1.02 | S. cerevisiae deletion strains, locus YPL055C, strain LGE1, stronger effect = lower value 1.02 | S. cerevisiae deletion strains, locus YPL078C, strain atp4, stronger effect = lower value 0.989 | S. cerevisiae deletion strains, locus YPL106C, strain sse1, stronger effect = lower value 0.985 | S. cerevisiae deletion strains, locus YPL240C, strain hsp82, stronger effect = lower value 0.961 | S. cerevisiae deletion strains, locus YPL241C, strain CIN2, stronger effect = lower value 0.972 | S. cerevisiae deletion strains, locus YPR119W, strain clb2, stronger effect = lower value 0.993 | S. cerevisiae deletion strains, locus YPR141C, strain kar3, stronger effect = lower value 0.986 | S. cerevisiae deletion strains, locus YPR163C, strain tif3, stronger effect = lower value 0.998 | S. cerevisiae deletion strains, locus YPR167C, strain met16, stronger effect = lower value 1 | S. cerevisiae deletion strains, strain wtn01, stronger effect = lower value 1.01 | S. cerevisiae strains, strain wild type, stronger effect = lower value 1.04
